Rows were chosen to be rich in hits. Some 3.4% of all compounds tested hit in one or more screens of this group.
esBAF inh – Bmi1 luciferase reporter increase in mESCs, primary screen, esBAF inhibitor project, mouse ES cells, Bmi1 luciferase knock-in, single point; AID 602393, 2012; 24 h; 100% = twice the neutral-well signal; reporter increase, % at 12.5 µM; 2% of 350,000 active; in the data active = activation above about 40%; inconclusive = no clear call, values can overlap the other calls;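 note: 0% = median of the plate's neutral control wells and 100% = double that signal; a rise in the Bmi1 reporter signal indicates esBAF inhibition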
HIV Env fusion – inhibitors of HIV-1 Env-driven cell-cell fusion, primary screen, HeLa-JRFL effector, CEM21 target cells, luciferase | inhibition, % at 12.3 µM | 1.1% of 360,000 active | AID 651610, 2012;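 active = mean replicate inhibition score of at least 50 and every replicate individually at or above 50; inconclusive = only one of the two criteria met; inactive = mean below 50 and not all replicates reaching 50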;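 note: 0% = plate neutral controls and 100% = maraviroc near 300 nM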
miR122 inh – miR-122 Renilla sensor signal increase in Huh7, primary screen, miR-122 inhibitor project, cell-based, single point, plate reader | Huh7 miR-122 Renilla luciferase sensor, 48 h; neutral wells = 0, positive control = 100 | activation (reporter increase), % at 12.5 µM | 0.3% of 340,000 active;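 active = mean replicate activation score at least 90 and every replicate individually at or above 90; inconclusive = only one of the two criteria met; inactive = neither criterion met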;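 note: higher luciferase means less miR-122 activity so hits act as miR-122 inhibitors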
Wnt bcat act – Wnt/beta-catenin pathway activators, primary screen, cell-based, plate reader, single point; Wnt/beta-catenin reporter cell assay, activator; activation, % at 9.35 µM; 1.2% of 300,000 active; in the data active = activation above about 30%, passing the limit was not always enough; inconclusive = no clear call, values can overlap the other calls;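 note: 0% = neutral control wells and 100% = positive control wells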
MITF act – activators of MITF-driven TRPM1 promoter reporter, primary screen, cell-based, SK-MEL-5, luciferase, single point | activation, % at 12.5 µM | 0.75% of 300,000 active | SK-MEL-5 TRPM1-promoter luciferase, 24 h; % of positive control, neutral wells = 0;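 active = mean activation of at least 80% with every replicate also reaching 80%; inconclusive = mean reaches 80% but some replicate falls short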;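 note: 0% = neutral control wells and 100% = parthenolide positive control wells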
Starred values were filed as active, the others as inactive; i = inactive; ? = inconclusive; / = not tested or not shown; [ ] = remark or other dose.

SMILES | esBAF inh | HIV Env fusion | miR122 inh | Wnt bcat act | MITF act
CN1c2ccsc2/C(=N/Nc2ccccc2)CS1(=O)=O | 57.8* | -15.4 | 13.8 | 6.2 | -6.3
COc1ccc(C(=O)Nc2ccccc2C(N)=O)cc1 | 33.1 | -90.9 | -5.4 | / | 83.0*
Cc1cc(N)n2ncc(-c3ccc(F)cc3)c2n1 | 57.6* | i | -0.3 | / | 73.5
CO[C@H]1CN(C)C(=O)c2ccc(NS(=O)(=O)c3ccccc3C)cc2OC[C@H](C)N(C)C[C@H]1C | 0.4 | -8.5[16.7 µM] | / | / | /
C[C@@H]1CCCCO[C@@H](CN(C)C(=O)Nc2ccc3c(c2)OCO3)[C@H](C)CN([C@H](C)CO)C(=O)c2cc(NC(=O)Nc3ccc4c(c3)OCO4)ccc2O1 | 80.5* | 9.7[16.7 µM] | -4.2[16.7 µM] | / | /
C[C@H](CO)N1C[C@H](C)[C@@H](CN(C)C(=O)Nc2ccc3c(c2)OCO3)Oc2c(NS(=O)(=O)c3ccccc3)cccc2C1=O | 3.4 | -9.6[16.7 µM] | 7.9[16.7 µM] | 4.4 | 1.4
O=C(Nc1ccc(F)cc1)Nc1ccc2c(c1)[C@@H]1C[C@@H](CC(=O)N3CCCCC3)O[C@H](CO)[C@@H]1O2 | -14.4 | 0.8[16.7 µM] | -2.8[16.7 µM] | / | /
Cc1ccccc1Nc1c(-c2ccc(N3CCOCC3)cc2)nc2cnccn12 | 55.8* | -38.2 | -1.4 | 33.1* | 35.8
COC(=O)c1ccc2nc(NC(=O)CSCC(=O)OCC(=O)c3ccccc3)sc2c1 | 28.7 | 14.6 | -1.3 | -1.5 | 3.9
O=C(COc1ccccc1Cl)N1CCc2ccccc21 | 64.2* | -71.5 | -5.1 | 21.1 | 66.3
Nc1c(C(=O)Nc2ccc3c(c2)OCCO3)nnn1Cc1ccc(Br)cc1 | 126.2* | -146.2 | / | 36.2* | 111.1*
CC1(C)CC(=O)C=C(c2ccc(Oc3ccccc3)cc2)C1 | 68.4* | 1.0 | -3.2 | 26.4 | 70.3
CC(C)(C)c1ccc(C(=O)Nc2cccc(C(=O)N3CCOCC3)c2)cc1 | / | -75.9 | / | 10.0 | 16.1
C/C(N)=C(/C#N)C(=O)CSc1nnc(Nc2cccc(C)c2)s1 | 60.0* | -37.4 | 13.0 | -5.3 | 72.8
C#CCn1c(=O)c2c(ncn2C)n(C)c1=O | 14.9 | 71.7* | -4.8 | 0.3 | -2.5
C[C@H]1CN([C@@H](C)CO)C(=O)c2cc(C#CCN(C)C)cnc2O[C@H]1CN(C)C(=O)CCN1CCCCC1 | 1.9 | 3.3[16.7 µM] | -2.8[16.7 µM] | / | /
COc1cc2c(cc1NC(=O)CSc1ccccn1)oc1ccccc12 | 48.7* | -47.0 | 70.6 | / | 94.6*
COc1ccccc1-c1ccc2n(c1=O)C[C@H]1[C@H](CO)[C@@H](C(=O)N(C)C)N(CC3CCOCC3)[C@@H]21 | -0.8 | / | 2.2[16.7 µM] | / | /
CCOC(=O)CCCCCC(=O)Nc1ccc2c(c1)CC(=O)N([C@H](C)CO)C[C@H](C)[C@H](CN(C)S(=O)(=O)c1ccc(OC)cc1)O2 | 6.4 | 95.7* | 0.2 | 12.3 | -0.7
Cc1ccc(C(=O)Oc2cccc(-n3cnnn3)c2)cc1 | / | -43.8 | / | 5.9 | 111.8*
CN(C)C(=O)c1ccc(-c2cccc(-c3nc(C(=O)NC4CCCC4)cc4c3[C@H](CCO)N([S@@](=O)C(C)(C)C)C4)c2)cc1 | 5.7 | -7.3[16.7 µM] | / | / | /
O=C(Nc1ccccn1)c1ccc(C(=O)Nc2ccccn2)cc1 | 27.7 | / | 3.3 | / | /
Cc1cc(-c2nc3ccccc3c(=O)o2)ccc1[N+](=O)[O-] | 32.6 | -13.5 | 0.0 | 39.4* | 11.4
C[C@H](CO)N1C[C@H](C)[C@H](CN(C)C(=O)C2CCC2)Oc2ncc(C#Cc3cccc(F)c3)cc2C1=O | 0.5 | -3.2[16.7 µM] | 52.9[16.7 µM] | / | /
Cc1ccc(N2C(=O)N3[C@H](c4ccc(F)cc4)[C@@H]4C(=O)N(C5CCCCC5)C(=O)[C@@H]4[C@]3(Cc3ccccc3)C2=O)cc1 | -2.8 | 55.8* | / | -7.7 | /
SMILES | esBAF inh | HIV Env fusion | miR122 inh | Wnt bcat act | MITF act
CCC(=O)N1C[C@@H]2[C@H](c3ccccc31)[C@@H](CO)N2C(=O)Nc1ccccc1 | -2.5 | / | -16.7[16.7 µM] | / | /
CCN(CC)C(=O)c1cnn(-c2ccccc2)c1NC(=O)c1ccco1 | -10.0 | / | -5.1 | -3.6 | -1.0
C=CCSc1nnc2c(n1)OC(c1cccnc1)Nc1ccccc1-2 (stereo unspecified) | / | -37.6 | 8.4 | 53.6* | 13.3
C[C@@H]1CCCCO[C@H](CN(C)C(=O)Nc2ccc(C(F)(F)F)cc2)[C@H](C)CN([C@@H](C)CO)C(=O)c2cc(NC(=O)c3ccccc3)ccc2O1 | -5.2 | 72.8*[16.7 µM] | -11.3[16.7 µM] | / | /
COc1ccc(NC(=O)N(C)C[C@@H]2Oc3cc(-c4ccncc4)ccc3S(=O)(=O)N([C@H](C)CO)C[C@@H]2C)cc1 | 2.0 | -11.2[16.7 µM] | -2.6[16.7 µM] | / | /
O=C1c2ccccc2C(=O)N1CCC1=CCCCC1 | 54.2* | / | 5.4 | / | 31.1
C[C@H](CO)N1C[C@H](C)[C@H](CN(C)Cc2ccccc2F)Oc2cc(C3=CCCC3)ccc2S1(=O)=O | -5.8 | 68.4*[16.7 µM] | -26.6[16.7 µM] | / | /
CN(C)c1ccc(-c2noc(C3CCN(S(=O)(=O)c4ccc(C(=O)O)cc4)CC3)n2)cc1 | -5.6 | 12.1 | -14.0 | / | -1.6
O=S(=O)(c1ccc(F)cc1)N1CCC2(CC1)OCCO2 | / | 5.4 | -3.0 | -0.2 | 3.1
CC(=O)NC(c1ccc(C)cc1)c1cc([N+](=O)[O-])c2cccnc2c1O (stereo unspecified) | / | 47.8* | / | -1.9 | 5.5
O=C(Nc1ccc(N2CCOCC2)cc1)c1ccc2ncsc2c1 | 27.0 | -51.4 | 0.2 | 7.6 | -2.5
C[C@@H]1CCCCO[C@@H](CN(C)S(=O)(=O)c2cccs2)[C@@H](C)CN([C@H](C)CO)C(=O)c2cc(NC(=O)Nc3ccccc3)ccc2O1 | -1.7 | 16.7[16.7 µM] | 1.4[16.7 µM] | / | /
CC(=O)N(c1ccccc1)c1nnc(-c2cnc(C)cn2)s1 | / | -34.8 | 1.1 | 6.8 | 97.7*
O=C(c1sc2cc([N+](=O)[O-])ccc2c1Cl)N1CCCCC1 | 33.2 | 10.9 | -8.7 | -1.1 | 9.2
COc1cccc(NC(=O)c2c(C)nn(-c3ccccc3)c2Cl)c1 | 50.0* | -35.7 | 0.1 | 14.8 | /
Cc1noc(C)c1NC(=O)N(C)C[C@@H]1OCc2ccccc2-c2ccccc2C(=O)N([C@H](C)CO)C[C@@H]1C | 6.8 | -4.7[16.7 µM] | / | / | /
C[C@@H]1CN([C@H](C)CO)C(=O)c2cc(NC(=O)Nc3ccc(C(F)(F)F)cc3)ccc2O[C@@H](C)CCCCO[C@H]1CN(C)C(=O)Nc1ccc(C(F)(F)F)cc1 | -68.2 | 115.2*[16.7 µM] | -14.0[16.7 µM] | / | /
CC(C)CC#Cc1ccc2c(c1)O[C@H](CN(C)C(=O)c1cnccn1)[C@H](C)CN([C@@H](C)CO)S2(=O)=O | 3.3 | / | -36.1[16.7 µM] | / | /
Cc1ccc(S(=O)(=O)N2CCN(S(=O)(=O)c3ccccc3)C2c2ccc(N(C)C)cc2)cc1 (stereo unspecified) | 1.5 | 53.1* | 6.5 | -2.1 | -2.7
CNC(=O)C[C@H]1CC[C@H]2[C@@H](COc3ccc(NC(=O)Nc4cccc(C)c4)cc3C(=O)N2C)O1 | 0.4 | / | 6.7[16.7 µM] | / | /
COc1cccc(C(=O)Nc2ccc(NC(=O)Cc3ccccc3)cc2)c1 | -4.5 | 2.0 | -5.9 | -1.0 | /
CCc1ccc(NC(=O)c2cnn(-c3ccccc3)c2C)cc1 | / | / | / | / | 43.8
